# Laboratory results from PubChem BioAssay.
# Records with an inconclusive call do not appear. Active and inactive are the calls of the source.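 How the source made its calls, unless noted: active means GFP response above 150% of the DMSO control; inconclusive means Fewer than 70 cells counted for a yeast strain; inactive means the rest.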
# Legend:
# [1] = rapamycin-like changes in RPL19A-GFP expression – cell-based, S. cerevisiae, multiplex flow cytometry, primary screen (AID 1862; in the data active means percent of DMSO control GFP below about 86%;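 further: lower values mimic rapamycin by blocking the RPL19A rise seen in DMSO cells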); conditions: S. cerevisiae RPL19A-GFP strain, flow cytometry fluorescence, 3 h; at 10 µM; stronger effect = lower value
# [2] = TOR pathway GLN3 branch reporter MEP2-GFP changes – S. cerevisiae, multiplex flow cytometry, primary screen (AID 1867;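 active means GFP response, as percent of the DMSO control, above the screen-wide mean plus 3 SD, about 139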;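 further: median GFP channel fluorescence of barcode-gated MEP2-GFP cells measured by flow cytometry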); conditions: S. cerevisiae MEP2-GFP strain, 3 h, at 10 µM, stronger effect = higher value, 100% means same as DMSO wells
# [3] = TOR pathway RTG branch CIT2 reporter changes – S. cerevisiae, GFP fusion, multiplex flow cytometry, primary screen (AID 1870;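 active means percent response above a set limit, the screen-wide mean plus 3 SD, cut at about 130% in these data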;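 further: barcoded CIT2-GFP strain pooled with four other GFP strains with rapamycin as positive control; median GFP fluorescence per well over plate mean of DMSO wells so 100% = DMSO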); conditions: S. cerevisiae CIT2-GFP expression, 3 h, at 10 µM, stronger effect = higher value
# [4] = TOR pathway LAP4-GFP level changes – S. cerevisiae, multiplex flow cytometry, primary screen (AID 1873;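 active means GFP signal, as percent of the solvent control, above the screen mean plus 3 SD, about 149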); conditions: S. cerevisiae LAP4-GFP expression, 3 h, at 10 µM, stronger effect = higher value
# [5] = yeast AGP1-GFP level changes, GLN3 branch – cell-based, multiplex flow cytometry, S. cerevisiae, primary screen (AID 1887;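 active means GFP signal above the screen-wide mean plus 3 SD, that is over about 124.5% of the solvent control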;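 further: AGP1-GFP fusion strain of S. cerevisiae within a five-strain barcoded multiplex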); conditions: 3 h, at 10 µM, stronger effect = higher value
# [6] = hit retest on RPL19A-GFP reporter strain – cell-based, S. cerevisiae, flow cytometry, cherry picks, mother/daughter gates, confirmation (AID 2270;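 active means GFP response below 50% of the DMSO control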); conditions: 3 h, at 10 µM, stronger effect = lower value, 100 = same GFP as DMSO wells
# [7] = yeast TOR pathway reporter LAP4-GFP change – cell-based, cherry picks, flow cytometry, mother/daughter gates, confirmation (AID 2271;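 active means GFP response above 150% of the DMSO control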;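 further: ratio of sample to DMSO plate mean so 100% equals DMSO level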); conditions: S. cerevisiae LAP4-GFP strain, 3 h, at 10 µM, stronger effect = higher value, 100 means same as DMSO control
# [8] = TOR pathway reporter MEP2-GFP, retest of hits – S. cerevisiae, flow cytometry GFP, cherry picks, confirmation (AID 2272);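 further: ratio of well signal to plate DMSO mean so 100% equals DMSO level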; conditions: S. cerevisiae MEP2-GFP strain, 3 h, at 10 µM, stronger effect = higher value
# [9] = TOR pathway CIT2 reporter hit retest – S. cerevisiae, GFP fusion, cherry picks, mother/daughter gates, confirmation (AID 2274;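 active means GFP response above 150% of the DMSO level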); conditions: S. cerevisiae CIT2-GFP strain, flow cytometry, 3 h, at 10 µM, stronger effect = higher value
# [10] = reduced mouse 2C T cell binding to pMHC/ICAM-1 vesicles – MLPCN validation set, flow cytometry, LFA-1/ICAM-1 modulator project, pilot screen (AID 2523;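 active means response below a set limit, under 55% cells CD8-positive and vesicle-bound, and CD8 cells' 90th-percentile brightness under 279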;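 on vesicle binding response: mean PE anti-B7-1 fluorescence of CD8+ cells relative to row control; 100% = QL9-loaded vesicles with DMSO vehicle in the same plate row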); conditions: 2C mouse CD8+ T cells, at 7 µM, stronger effect = lower value; double positive events: measured here: CD8+/vesicle+ event percentage
# [11] = measured here: daughter cell gate
# [12] = measured here: mother cell gate
# [13] = measured here: daughter cell gate response
# [14] = measured here: mother cell gate response
SMILES,percent of DMSO control GFP [1],GFP response vs DMSO [2],percent response of DMSO control [3],GFP response vs DMSO [4],"GFP response, % of DMSO [5]",GFP response vs DMSO [6],"GFP response vs DMSO [6, 11]","GFP response vs DMSO [6, 12]",GFP response relative to DMSO [7],"GFP response relative to DMSO [7, 13]","GFP response relative to DMSO [7, 14]",GFP response vs DMSO [8],"GFP response, % of DMSO [9]","GFP response, % of DMSO [9, 11]","GFP response, % of DMSO [9, 12]",double positive events [10],vesicle binding response [10]
COc1ccc(C(=O)NCC2OCCc3ccccc32)cc1 (centres undefined),90% (inactive),150% (active),120% (inactive),107% (inactive),107% (inactive),96.4% (inactive),97.1%,97.2%,103% (inactive),102%,104%,102% (inactive),98.3% (inactive),99.1%,97.3%,64.3%,122% (inactive)
C[C@]12C[C@H](O)[C@H]3[C@@H](CCC4=CC(=O)CC[C@@]43C)[C@@H]1CC[C@@H]2C(=O)CO,96.3% (inactive),110% (inactive),112% (inactive),78.1% (inactive),101% (inactive),98.2% (inactive),98.9%,98.7%,94.1% (inactive),94.4%,94%,98.3% (inactive),105% (inactive),105%,106%,70.2%,222% (inactive)
